Compound activity (PubChem)
Pf Dd2 inh – Plasmodium falciparum Dd2 growth inhibition; P. falciparum Dd2 growth, SYBR Green, 72 h; 4.3% of 120,000 active; Potency, µM (titrated, usually from 28.9 µM), hits mostly inhibitors; active = well fitted inhibition curve with a large enough effect; note: nearly all actives have a fitted effect of over 65% in size
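Infected erythrocytes (Dd2, 0.3% parasitemia, 2.5% hematocrit final) are added to compound in RPMI-1640/Albumax II medium, grown 72 h at 37C in low oxygen, then lysed with saponin/Triton-X containing SYBR Green and read by fluorescence.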
Hits are given with their value; – = inactive; ! = not confirmed by another sample; [ ] = another dose, or the depositor's remark. Many of the other results were omitted from the sample, so hits are more common in it than they were.

SMILES	Pf Dd2 inh
O=C(NC1CCN(c2cc(-c3ccc(F)cc3)[nH]n2)C1)c1cccc(F)c1 (stereo not drawn)	–
Cc1cnc(CC2CCN(C(=O)NC(C)(C)C)CC2)n1Cc1ccc(F)cc1	–
COC(=O)c1cc2sccc2n1Cc1ccccc1	–
CS(=O)(=O)N1C[C@H]2CCN(C(=O)c3cccc4[nH]ccc34)C[C@H]21	–
Cc1noc(C2CCCCCN2C(=O)Nc2cccc(F)c2)n1 (stereo not drawn)	–
O=C(CCc1nc2cccnc2n1Cc1cccs1)Nc1cccc(Cl)c1	11µM
Cc1ccccc1NC(=O)c1c(NC(=O)c2ccccc2)sc2c1CCC2	–
CCCN1C(=O)c2[nH]nc(-c3ccccc3)c2C1c1cccc(O)c1 (stereo not drawn)	–
O=C(CCn1c(=O)c2cccn2c2cccnc21)N1CCN(c2cccc(C(F)(F)F)c2)CC1	–
COc1ccc(CNC[C@H]2O[C@H](Cc3cc(COc4ccccc4)on3)CC[C@@H]2O)cc1	4µM
c1cc2nncn2nc1NC1CCCCC1	–
Cc1ccc(-c2cnc([C@@H]3COCCN3Cc3cnc[nH]3)[nH]2)cc1	–
Cc1ccc(CN2C(=O)NC3(CCCN(C(=O)c4cccc(C)c4)C3)C2=O)cc1 (stereo not drawn)	–
COc1ccc(NC(=O)c2nc(S(C)(=O)=O)ncc2N(Cc2ccc(C)cc2)Cc2ccco2)cc1Cl	10µM
CCn1cc(CN2CC(Oc3ccc(-c4noc(-c5ccncc5)n4)cc3)C2)cn1	1.78µM
COCCOC1CCOC2(CCN(C(=O)c3nn(C)c4ccccc34)CC2)C1 (stereo not drawn)	5.62µM
O=C(CCc1ccccc1)N1CCC2OCCN(Cc3ccccc3F)C(=O)C2C1 (stereo not drawn)	–
COc1cccc(NC(=O)N2CCC(Oc3ncccc3C(=O)N(C)C)C2)c1 (stereo not drawn)	–
O=C(NCc1cccc(Cl)c1)C1CCN(C(=O)c2ncn3c2COC(c2ccc(F)cc2)C3)CC1 (stereo not drawn)	–
c1cc2c(cc1CN1CCOCC1)CNCCO2	7.94µM
CCOc1ccc(-c2oc3ccccc3c(=O)c2O)cc1OCC	10µM
Cc1nn(Cc2nc(-c3ccc4nc[nH]c4c3)no2)c(=O)c2ccccc12	–
COCc1cc(CC2(NCc3ccc(C#N)cc3)COC2)no1	–
CC(C)CNc1ccc2c(n1)C(C)(C(=O)NC1CC1)CN(Cc1ccccc1)C2 (stereo not drawn)	–
COC(=O)Cc1c(C)c2ccc3c(c2oc1=O)CN(Cc1ccccc1OC)CO3	13µM
SMILES	Pf Dd2 inh
CCc1nc2c(c(-c3ccc(O)cc3)n1)CCN(Cc1cccn1C)CC2	8.9µM
O=C(NCCN1CCOCC1)C1CCC(=O)N(CCCc2ccccc2)C1 (stereo not drawn)	–
CC(C)(C)CC(=O)NC[C@H]1OC[C@@H](NCc2ccc(C(=O)O)cc2)[C@@H]1O	–
Cc1ncc2c(n1)CCCN(CC(=O)NC1CCCCCC1)C2=O	–
Cc1ccc(CNC(=O)N2CC(Oc3ccc(-c4nc(C)no4)cc3)C2)cc1	–[5.79 µM]
Cc1cccc(C(=O)N2CC(=O)N(C3CCCCC3)CC(OCc3ccccc3)C2)n1 (stereo not drawn)	–
CC(C)(C)C(=O)N1C[C@@H](COc2cccnc2)[C@H](c2ccccn2)C1	–
CC(=O)N1CCC(N[C@@H]2CC[C@@H]2NC(=O)CCn2nnc3ccccc32)CC1	–
C[S+](=O)([O-])N1Cc2ccccc2CC2(CCCN(Cc3ccccn3)C2)C1 (stereo not drawn)	–
O=C(NCc1ccncc1)C1CN(Cc2ccccn2)CC12CCOCC2 (stereo not drawn)	–
COC[C@@H]1CN(Cc2c(OC)cccc2OC)C[C@H]1c1ccncc1	4.47µM
CS(=O)(=O)N1CCC(OC2CCN(C(=O)Nc3ccccc3)CC2)CC1	–
O=C(c1ccc2c(c1)N(Cc1ccccc1Cl)C(=O)c1ccccc1S2)N1CCCC1	–
Cc1cc(C)cc(NC(=O)CN2C(=O)CSc3ccc(S(=O)(=O)N4CCCC4)cc32)c1	–
COc1ccc(C(=O)N2CC(Oc3ccc(-c4nc(-c5ccccc5)no4)cc3)C2)cc1	–[5.79 µM]
Cc1ccc(C(=O)N2CCCCCCNC(=O)[C@@H]3CCCC[C@@H]32)cn1	–
COc1cc(CNC(=O)[C@@H]2C[C@H](c3ccc(F)cc3)N(Cc3csc(C)n3)C2)cc(OC)c1	–
COc1ccc(C(=O)N[C@H]2[C@H](O)[C@H](O)C[C@@H]2c2ccc(C(F)(F)F)nc2)cc1OC	–
COCc1cc(NCCCNc2cccnc2)ncn1	–
Cn1ccnc1CN1CCCC12CCN(c1ccc(C(F)(F)F)cn1)CC2	–
O=C1NC2(CCCN(Cc3ccc(OC(F)(F)F)cc3)C2)COc2ccccc21 (stereo not drawn)	–
Cc1cn2nnc(C(=O)NCCc3cccs3)c2c(=O)[nH]1	–
COc1cc(OC)cc(C(=O)N2CCC3(CC2)N=C(c2ccccc2)NO3)c1	–
O=C(CSc1cn(CC(=O)N2CCCCC2)c2ccccc12)Nc1ccccc1	–
O=C(NCc1cccs1)c1ccc(CSc2nc3ccncc3n2Cc2cccc(F)c2)cc1	8.91µM
SMILES	Pf Dd2 inh
Cc1ccc(NC(=O)CN2C(=O)COc3ccc(S(=O)(=O)N4CCCCC4)cc32)cc1Cl	–
Cn1nc(C(=O)N2CCc3nc4cc[nH]n4c(=O)c3C2)c2ccccc21	–[5.79 µM]
CCOCc1cc(CN2CCN(c3cccc(C(F)(F)F)c3)CC2)c(O)c2ncccc12	2.8µM
O=C(NC1CC1)C1COC2(CCN(C(=O)c3cccc([N+](=O)[O-])c3)CC2)N1C(=O)c1ccccc1 (stereo not drawn)	–
c1ccc(-c2cnc([C@@H]3COCCN3Cc3cccnc3)[nH]2)cc1	–
CC(C)C1C(=O)NCCN1C(=O)c1coc(COc2ccc3c(c2)OCO3)n1 (stereo not drawn)	–
COc1ccc2nc([C@H]3CCN(C(C)C)C3)[nH]c2c1	32µM
COCCOC1CCOC2(CCN(C(=O)c3ccccc3)CC2)C1 (stereo not drawn)	–
CCOC(=O)C1(Cc2cccc(Cl)c2)CCCN(C(=O)c2csc(C(C)=O)c2)C1 (stereo not drawn)	–
COCCOCC(=O)N1CC(Oc2ccccc2-c2nc(C3CC3)no2)C1	–
COc1ccc(C(=O)NC[C@H]2O[C@H](Cc3cc(COc4ccccc4)on3)CC[C@@H]2O)cc1	–
O=C1CC(c2ccccc2)N(C(=O)CNC(=O)C2CC2)CCCCCCN1 (stereo not drawn)	–
CCc1ccccc1NC(=O)Cn1c(SCc2ccc(F)cc2)nc2ccncc21	–
COC(=O)c1c(NC(=O)c2ccc(S(=O)(=O)N(C)C3CCCCC3)cc2)sc2c1CCN(C)C2	8.9µM
CC(C)(C)c1cc(C[C@@H]2C[C@H](NC3CCOCC3)C2(C)C)no1	–
CCc1nc2c(c(-c3ccc(Cl)cc3)n1)CCN(Cc1ccc(F)cc1)CC2	–
COc1cccc(-c2nc(SCC(=O)Nc3ccc4c(c3)OCO4)c(-c3ccccc3)[nH]2)c1	–
CC(C)CNC(=O)c1ccc(CN2C(=O)NC3(CCS(=O)(=O)CC3)C2=O)cc1	–
CCCS(=O)(=O)N1CC(F)(F)C[C@H]1c1nnc(C)o1	–
